Source: PubChem BioAssay (several laboratories)
Mtb bLac sens: beta-lactam sensitization of Mtb H37Rv, H37Rv. inhibition, % at 25 µM. AID 434955, 2010. M. tuberculosis H37Rv growth with meropenem, percent inhibition. 330,000 tested, 0.27% active; call rule not given here;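 note: growth measured after seven days incubation then overnight dye step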
MazEF act: activators of E. coli MazEF toxin-antitoxin RNase, primary screen, biochemical, fluorescence, uHTS; Endoribonuclease toxin MazF (Escherichia coli (strain K12)), P0AE70; FAM/BHQ RNA-DNA oligo cleavage fluorescence, 5 h; activation, % at 20 µM; 350,000 tested, 0.32% active; AID 504720, 2011; in the data active = activation above about 50%
Target sequence (P0AE70 whole entry, looked up): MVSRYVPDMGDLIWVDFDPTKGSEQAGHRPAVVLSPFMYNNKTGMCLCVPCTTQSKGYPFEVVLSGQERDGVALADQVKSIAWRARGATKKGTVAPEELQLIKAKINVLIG
RN4220 kill: growth inhibition of S. aureus RN4220, primary screen, OD600; 16 h; inhibition, % (test concentration not listed); 330,000 tested, 0.33% active; AID 1259311, 2017; in the data active = inhibition above about 85%
3CLpro inhibitor: SARS-CoV 3CLpro protease inhibitors, primary screen, biochemical, quenched FRET. inhibition, % at 6 µM. Replicase polyprotein 1ab (Severe acute respiratory syndrome coronavirus), P0C6X7. recombinant SARS-CoV 3CLpro, quenched FRET peptide cleavage. 290,000 tested, 0.14% active; in the data active = inhibition above about 12%
CCHF vOTU inh-1: CCHFV vOTU protease inhibitors, primary screen, biochemical, Pep-AMC substrate, fluorescence; Crimean-Congo hemorrhagic fever virus L polyprotein viral ovarian tumor (vOTU) protease …; inhibition, % at 11.5 µM; 370,000 tested, 0.55% active; AID 651958, 2012
Sa ugtP lethal: growth inhibition of ugtP-null S. aureus, primary screen, RN4220 ugtP deletion, OD600. 16 h. growth inhibition, % (no concentration beside the values). 330,000 tested, 0.54% active; in the data active = growth inhibition above about 68%
CCHF vOTU inh-2: CCHFV vOTU protease inhibitors, confirmation, biochemical, Pep-AMC substrate, fluorescence; AID 686976, 2013; 1,900 tested, 17% active; Recombinant CCHFV vOTU; shares compounds with CCHF vOTU inh-1; inhibition, % at 11.5 µM
Hits are given with their value; - = inactive; . = not tested or not shown; ! = a repeat was not active. In the library only some 1.3% were active in any assay of this set; here they are far more common. Cut-off read from the data, not from the text of the source, unless noted: active = inhibition above about 30%; inactive = the rest.

SMILES | Mtb bLac sens | MazEF act | RN4220 kill | 3CLpro inhibitor | CCHF vOTU inh-1 | Sa ugtP lethal | CCHF vOTU inh-2
COc1ccc(NS(=O)(=O)c2ccc(OC)c(N(C)S(=O)(=O)c3ccc(Cl)cc3)c2)cc1 | - | - | - | - | - | - | .
COc1ccc(NC(=O)COc2cc(C)cc(C)c2)cc1S(=O)(=O)N1CCCCC1 | - | - | - | . | 30 | - | -
COc1ccc(S(=O)(=O)NN=Cc2ccc3c(c2)OCO3)cc1 | . | . | - | . | . | - | .
COc1cc(CNc2ncnc3c2ncn3[C@H]2CN(Cc3cccc(C(F)(F)F)c3)C[C@@H](CO)O2)cc(OC)c1OC | . | . | . | . | 31 | . | -
O=C(O)CCCNc1cc(N2CCN(C(=O)c3ccco3)CC2)c2noc3c2c1C(=O)c1ccccc1-3 | - | - | . | - | 32 | . | 81
CCc1ccc(-c2csc(NC(=O)C3CC(=O)N(c4ccc5c(c4)OCCO5)C3)n2)cc1 (configuration not stated) | - | - | - | - | 30 | - | -
CC1CCc2c(sc(NC(=O)c3ccco3)c2C(=O)O)C1 (configuration not stated) | - | - | - | - | 32 | - | -
O=C(NN=Cc1cccs1)c1ccc2ncccc2c1 | . | . | - | . | . | - | .
COc1cccc(NS(=O)(=O)c2ccc3c(c2)C2C=CCC2C(c2ccc(C(=O)O)cc2)N3)c1 (configuration not stated) | - | - | - | - | 41 | - | -
CSc1ccccc1OCc1cc(C(=O)N(C)Cc2cc(C)[nH]n2)no1 | - | - | - | - | - | - | .
CN(C)c1cccc2c(S(=O)(=O)Nc3ccccn3)cccc12 | - | - | - | - | 38 | - | -
CCCCNC(=O)c1cccc(S(=O)(=O)N2CC3(C)CC2CC(C)(C)C3)c1 (configuration not stated) | - | - | - | . | 31 | - | -
CCOc1ccc2noc3c2c1C(=O)c1ccccc1-3 | - | - | . | - | 87 | . | 37
CC[n+]1c(/C=C/N(C)c2ccccc2)sc2ccc(Cl)cc21 | - | - | - | - | - | - | .
Cc1ccsc1C=NNc1ccc(C(=O)O)cc1 | . | . | - | . | . | - | .
Cc1ccc2c(c1N)C(=O)c1ccccc1C2=O | - | - | . | . | - | . | .
Cc1ccc(-c2nn(-c3ccccc3)cc2C=C2SC(=S)N(CCS(=O)(=O)O)C2=O)cc1 | . | . | . | . | - | . | .
COc1cccc(Nc2nc(C(N)C(C)C)cs2)n1 (configuration not stated) | . | . | . | . | 34 | . | -
COC(=O)c1c(NC(=O)c2ccco2)sc(C(=O)N(C)C)c1C | - | - | - | - | 32 | - | -
O=C(CSCc1ccc(Cl)cc1)Nc1ccc(-c2nnc(-c3ccccc3)o2)cc1 | - | - | . | - | 32 | . | -
O=S(=O)(Nc1cccc2ccccc12)c1cccs1 | - | - | - | - | - | - | .
Cc1cc(C)cc(-n2c(C)cc(C=NNC(=O)CN(c3c(C)cccc3C)S(C)(=O)=O)c2C)c1 | . | . | - | . | . | - | .
O=C(CCl)N1N=C(c2ccco2)CC1c1cccs1 (configuration not stated) | - | - | - | - | . | - | .
COc1cc(NC(C)=O)c2ncccc2c1Br | . | - | . | . | - | . | .
COC1C=COC2(C)Oc3c(C)c(O)c4c(O)c(c(CN5CCN(C)CC5)c(O)c4c3C2=O)NC(=O)C(C)=CC=CC(C)C(O)C(C)C(O)C(C)C(OC(C)=O)C1C (configuration not stated) | . | - | . | . | - | . | .
SMILES | Mtb bLac sens | MazEF act | RN4220 kill | 3CLpro inhibitor | CCHF vOTU inh-1 | Sa ugtP lethal | CCHF vOTU inh-2
CCCC[C@@H]1C=C(C(=O)O)[C@H](c2ccc(Cl)c(Cl)c2)N1S(=O)(=O)c1ccc(C)cc1 | - | - | - | . | 32 | - | -
Cc1ccc(S(=O)(=O)NC2=C(N3CCN(c4ccccc4F)CC3)C(=O)c3ccccc3C2=O)cc1 | - | - | . | - | 53! | . | -
COC(=O)c1c(C)oc2c1cc(NS(=O)(=O)c1ccc(C(=O)O)cc1)c1ccccc12 | - | - | - | - | 38 | - | -
COc1cc(NC(C)CCCN)c2ncccc2c1Oc1ccccc1 (configuration not stated) | - | - | - | - | 30 | - | -
Cc1cc(C)c(C#N)c(N2CCN(CCOc3ccc(Cl)cc3)CC2)n1 | - | - | - | - | - | - | .
CC1=NNC(=O)C1CCC(=O)N/N=C(/C)c1ccc([N+](=O)[O-])cc1 (configuration not stated) | - | - | . | - | 30 | . | -
CCOc1ccc(NS(=O)(=O)c2ccc(-c3cnc(C4CC4)o3)cc2)cc1 | - | - | - | - | 30 | - | -
O=C(CC(=O)c1c(F)cccc1Cl)c1ccccc1O | - | - | - | - | - | - | .
COc1cccc(NC(=S)NN=C2CC(C)(C)Oc3ccc(O)cc32)c1 | . | . | - | . | . | - | .
CC(=O)N(C1=C(N2CCOCC2)C(=O)c2ccccc2C1=O)c1ccc(C(=O)O)cc1 | - | - | - | - | 52 | - | 36
O=C(O)CSCC(=O)Nc1cc(C(F)(F)F)ccc1Cl | - | - | - | - | - | - | .
C=CCn1c(NC(=O)c2ccccc2Cl)c(C#N)c2nc3ccccc3nc21 | - | - | - | - | 82 | - | 45
Cc1ccc([N+](=O)[O-])cc1N(CC(=O)Nc1ccc(S(=O)(=O)Nc2cccc(C(F)(F)F)c2)cc1)S(C)(=O)=O | - | - | 88 | - | 30 | - | -
CSc1ccc(-c2nc(CN3CCCCC3c3cccnc3)c(C)o2)cc1 (configuration not stated) | - | - | - | - | 32 | - | -
CCOC(=O)C(C(=O)Nc1ccccc1Br)=C1NC(C)(C)Cc2ccccc21 | . | . | - | . | . | - | .
O=c1[nH]c(Nc2ccccc2)cc2ccccc12 | - | - | - | - | 88 | - | -
COc1ccc(S[C@@H](CCN2CC[C@H](NC(=O)OCc3ccccc3)CCC2=O)c2ccccc2)cc1 | - | - | . | . | 36 | . | -
COCc1c(C(=O)NN=C(C)c2ccncc2)nnn1-c1nonc1N | . | . | - | . | . | - | .
COC(=O)C1=C(c2ccccc2)CC2CCC1N2C(=O)NCc1ccc(F)cc1 (configuration not stated) | . | . | - | . | . | - | .
COc1ccc(C=NNC(=O)c2ccccc2NC(=O)c2ccco2)c(OC)c1 | . | . | - | . | . | - | .
Cc1ccc2c(c1C)-c1c(ccc(C)c1C)C(=O)C2=O | . | - | . | . | 75 | . | 72
COc1ccc(Nc2oc(COc3ccc(OC)cc3)nc2C#N)cc1 | - | - | - | - | - | - | .
